Assay results from PubChem BioAssay (NCATS).
Inconclusive results are not listed. A number with no mark means an inactive call. Calls of active or inactive are those of the source. Calls follow the shape of the dose curve; as a rule, active = well fitted cell-killing curve with a large enough effect; inconclusive = small, poorly fitted or top-dose-only effect, or effect the other way; inactive = no such curve, though single readings can be large or run the other way.

test: Quantitative High-Throughput drug screen in 47 multiple myeloma cell lines against the NCATS MIPE library collection: SKMM1_PLB cell viability assay (AID 1919863); conditions: SKMM1 myeloma viability, CellTiter-Glo ATP, 48 h; viability: stronger effect = lower value
Procedure, shortened: (§1)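 Readout: median RLU from CellTiter-Glo after 5 min at room temperature. Preceding step was 48 h drug treatment of 500 cells/well at 37 °C, 5% CO2, with DMSO-only and media-only control wells.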
Also: nearly all actives have a fitted effect of over 35% in size.
Potency is read from the fitted curve at half-maximal effect.

With `NC(=O)NN=Cc1ccc([N+](=O)[O-])o1` as the compound, how does the viability read?
The viability was 122%.

With `CC=CCC=CCCC(=O)[C@H]1O[C@@H]1C(N)=O` as the compound, how does the Potency read?
The Potency was 18.7 µM (active).

Which Potency does the source give for `Clc1cc(Cl)cc(CNc2ncncc2-c2ccc3c(c2)OCO3)c1` here?
The Potency was 16.6 µM (active).

With `CC1(C)CCC2=C(O1)c1ccccc1C(=O)C2=O` as the compound, how does the Potency read?
Its Potency is 20.9 µM (active).

With `CCCCCNC(=O)N1CCC(CN(Cc2ccc(Cl)cc2)Cc2ccc([N+](=O)[O-])s2)C1` (centres undefined) as the compound, how does the Potency read?
Its Potency is 18.7 µM (active).

With `CC(C)n1nc(-c2ccc3oc(N)nc3c2)c2c(N)ncnc21` as the compound, how does the Potency read?
The Potency was 0.0074 µM (active).

test: Quantitative High-Throughput drug screen in 47 multiple myeloma cell lines against the NCATS MIPE library collection: U266_ATCC cell viability assay (AID 1919864); conditions: U266 myeloma viability, CellTiter-Glo ATP luminescence, 48 h; series mostly up to 45.8 µM; viability (% of DMSO control): at the top concentration;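 as to viability (% of DMSO control): 0% = media-only wells without cells and 100% = DMSO-only wells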
Procedure, shortened: as §1

With `Clc1ccc(CCC(Cn2ccnc2)Sc2c(Cl)cccc2Cl)cc1` (centres undefined) as the compound, how does the “viability (% of DMSO control)” value read?
The value was 103%.

For `N[C@H](CSC(c1ccccc1)(c1ccccc1)c1ccccc1)C(=O)O`, which “viability (% of DMSO control)” value is on record?
Its value is 130%.

With `CC[C@H]1OC(=O)[C@H](C)C(=O)[C@H](C)[C@@H](O[C@H]2O[C@H](C)C[C@H](N(C)C)[C@@H]2O)[C@](C)(OC)C[C@@H](C)C(=O)[C@H](C)[C@H]2N(CCCCn3cnc(-c4cccnc4)c3)C(=O)O[C@]12C` as the compound, how does the “viability (% of DMSO control)” value read?
Its value is 109%.

With `CC=CCC(C)C(O)C1C(=O)NC(CC)C(=O)N(C)CC(=O)N(C)C(CC(C)C)C(=O)NC(C(C)C)C(=O)N(C)C(CC(C)C)C(=O)NC(C)C(=O)NC(C)C(=O)N(C)C(CC(C)C)C(=O)N(C)C(CC(C)C)C(=O)N(C)C(C(C)C)C(=O)N1C` (centres undefined) as the compound, how does the “viability (% of DMSO control)” value read?
The value was 121%.

With `C=CCc1ccc(O)c(-c2ccc(O)c(CC=C)c2)c1` as the compound, how does the Potency read?
Its Potency is 16.6 µM (active).

For `CC(=O)O[C@]1(C(C)=O)CC[C@@H]2[C@@H]3C[C@H](C)C4=CC(=O)CC[C@]4(C)[C@H]3CC[C@@]21C`, which Potency is on record?
Its Potency is 20.9 µM (active).

For `Cc1cccc(Nc2nc(-c3ccncc3)cs2)c1`, which “viability (% of DMSO control)” value is on record?
Its value is 89.9%.

For `Nc1nc(F)nc2c1ncn2[C@@H]1O[C@H](COP(=O)(O)O)[C@@H](O)[C@H]1O`, which Potency is on record?
The Potency was 0.526 µM (active).

With `CO[C@H]1C[C@@H]2CC[C@@H](C)[C@@](O)(O2)C(=O)C(=O)N2CCCC[C@@H]2C(=O)O[C@H]([C@H](C)C[C@@H]2CC[C@H](OP(C)(C)=O)[C@H](OC)C2)CC(=O)[C@H](C)C=C(C)[C@@H](O)[C@@H](OC)C(=O)[C@H](C)C[C@H](C)C=CC=CC=C1C` as the compound, how does the “viability (% of DMSO control)” value read?
The value was 97.8%.

With `O=C1NC(=O)C(=Cc2ccc(-c3ccc(F)cc3)o2)S1` as the compound, how does the “viability (% of DMSO control)” value read?
Its value is 114%.

For `OC[C@H]1O[C@@H](Oc2cc(O)cc(C=Cc3ccc(O)cc3)c2)[C@H](O)[C@@H](O)[C@H]1O`, which “viability (% of DMSO control)” value is on record?
Its value is 130%.

Which “viability (% of DMSO control)” value does the source give for `COc1ccc(C2CC(c3ccccc3)=NN2c2ccc(S(N)(=O)=O)cc2)cc1` (centres undefined) here?
Its value is 105%.

With `O=C1Nc2ccc(Cl)cc2C(C#CC2CC2)(C(F)(F)F)O1` (centres undefined) as the compound, how does the Potency read?
The Potency was 23.5 µM (active).

With `c1ccc2c(-c3cnn4cc(-c5ccc(N6CCNCC6)cc5)cnc34)ccnc2c1` as the compound, how does the Potency read?
Its Potency is 8.33 µM (active).

For `Clc1cc(Cl)cc(CNc2ncncc2-c2ccc3c(c2)OCO3)c1`, which “viability (% of DMSO control)” value is on record?
The value was 131%.

With `CC(=O)Oc1cc2c(s1)CCN(C(C(=O)C1CC1)c1ccccc1F)C2` (centres undefined) as the compound, how does the Potency read?
Its Potency is 8.33 µM (active).

For `CC1(C)CCC2=C(O1)c1ccccc1C(=O)C2=O`, which Potency is on record?
The Potency was 20.9 µM (active).

Which Potency does the source give for `CCCCCNC(=O)N1CCC(CN(Cc2ccc(Cl)cc2)Cc2ccc([N+](=O)[O-])s2)C1` (centres undefined) here?
The Potency was 16.6 µM (active).
